This is a sample that favours compounds with a hit; in the whole collection about 9% have one here.
HPGD inh – HPGD (human) dehydrogenase inhibition; purified HPGD, NADH fluorescence kinetic, PGE2 substrate; AID 894; hit rate 4.3% among 150,000; Potency, µM, for the others: at the highest dose activity change, negative = inhibition, most hits filed as inhibitors; P15428; further: potency means the concentration at half of the fitted maximal effect
Target sequence (P15428 whole entry, looked up): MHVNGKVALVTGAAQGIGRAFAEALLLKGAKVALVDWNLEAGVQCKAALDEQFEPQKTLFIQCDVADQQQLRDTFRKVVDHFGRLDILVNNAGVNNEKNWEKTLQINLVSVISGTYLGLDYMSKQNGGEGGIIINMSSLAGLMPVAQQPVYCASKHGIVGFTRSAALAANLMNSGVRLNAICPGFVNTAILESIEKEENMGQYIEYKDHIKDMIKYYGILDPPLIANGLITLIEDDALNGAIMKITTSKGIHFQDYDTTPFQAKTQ
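NADH formation kinetics: reaction with 30 uM PGE2 and 1 mM NAD+ (final), 20 nM enzyme, Tris-HCl pH 8 with Tween 20, after 15 min compound preincubation at room temperature. Fluorescence change, last versus first of five reads.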
IMPase inh – membrane-permeable compound that blocks inositol monophosphatase; P97697; CHO-M1 cells, IP1 accumulation, HTRF TR-FRET ratio; inhibition (IP1 accumulation), % at 46.1 µM; 120,000 tested, under 10 active; AID 901; active means well fitted curve in the direction sought with a large enough effect in the signal ratio, not every such curve was filed as active; inconclusive means small, poorly fitted or top-dose-only effect, or a change in a side signal; inactive means no such curve, though single readings can be large or run the other way; the % refers to the signal ratio;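 further: cells stimulated with carbachol in lithium chloride buffer; plate controls were DMSO basal wells for no effect and reference inhibitor wells for full effect; higher means more IMPase inhibition seen as more IP1 and lower FRET ratio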
Target sequence (P97697 whole entry, looked up): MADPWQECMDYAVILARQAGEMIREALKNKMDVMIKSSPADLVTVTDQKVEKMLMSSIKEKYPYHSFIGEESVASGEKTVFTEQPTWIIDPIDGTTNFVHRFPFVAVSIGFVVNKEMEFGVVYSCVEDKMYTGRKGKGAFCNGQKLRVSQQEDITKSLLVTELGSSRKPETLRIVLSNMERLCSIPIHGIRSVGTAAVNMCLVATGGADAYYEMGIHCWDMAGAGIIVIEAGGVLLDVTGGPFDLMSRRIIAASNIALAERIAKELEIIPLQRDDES
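In this qHTS, compounds (final up to 46 uM) act on CHO-M1 cells that are then activated through the M1 receptor with carbachol, in pH 7.4 buffer containing 50 mM LiCl, for 30 min. IP1 accumulation is quantified by the IP-One immunoassay.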
ALDH1A1 block – ALDH1A1 (human) enzyme inhibition; hit rate 7.3% among 220,000; Potency, µM (top dose mostly 75.3 µM), for the others: at the highest dose activity, negative = inhibition, usual class: inhibitors; Purified ALDH1A1, NADH fluorescence, propionaldehyde substrate;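 further: potency means the concentration at half of the fitted maximal effect; plate controls were no enzyme wells and a reference inhibitor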
An asterisk follows results filed as active; ? = inconclusive; nt = not tested or not shown; [ ] = another dose, or the depositor's remark. Unless noted, the call rests on the fitted dose curve; in most records, active means well fitted inhibition curve with a large enough effect (not every such curve was filed as active); inconclusive means small, poorly fitted or top-dose-only effect, or another doubt; inactive means no such curve, though single readings can be large or run the other way. Unless noted, on the % scale 0 is the no-effect control and ±100 the full control effect.

SMILES	HPGD inh	IMPase inh	ALDH1A1 block
O=C1CCCC2=C1C(c1ccc(OS(=O)(=O)c3ccc(Cl)cc3)cc1)C1=C(CCCC1=O)O2	-15%	-1	?
CSc1nc(Sc2ccccc2Cl)c2ccccc2n1	-14%	-25	-5%
O=C(NC(=S)NN1CCCCC1c1cccnc1)c1ccc(Cl)cc1Cl (stereo not given)	nt	nt	-3%
CN(Cc1ccccc1)C(=O)CSc1nc(-c2ccc(F)cc2)cc(C(F)(F)F)n1	nt	7	nt
Cc1ccc(-c2nnc3n2N=C(c2ccc(Br)cc2)CS3)cc1	-13%	2	11%
CC(C)(C)N(CC#CCC1(O)c2ccccc2-c2ccccc21)CCO	nt	nt	1%
Cc1ccccc1NC(=O)CC1SC(=O)N(c2ccccc2)C1=O (stereo not given)	?	-5	16µM*
O=C(CCCn1c(SCC(=O)c2ccc(O)c(O)c2)nc2ccccc2c1=O)NCC1CCCO1 (stereo not given)	5µM*	12	18µM*
O=C(O)c1ccccc1C(=O)c1ccc(N2CCCC2)c([N+](=O)[O-])c1	nt	nt	0%
CCOC(=O)c1c(-c2ccco2)csc1N	-28%	-7	20µM*
Cc1ccc(-n2c(=O)c3c(C)c(C)sc3n(Cc3cc(=O)n4ccccc4n3)c2=O)cc1C	-14%	-8	?
CN(C(=O)c1cccc(Nc2ccc(-c3ccc4c(c3)OCCO4)nn2)c1)C1CCCCC1	?	8	25µM*
O=C(CS(=O)(=O)c1ccccc1)NC1CCCCC1	nt	nt	4%
CCS(=O)(=O)CCSc1nc(-c2ccc(Br)cc2)cc(-c2ccccc2)c1C#N	nt	-6	nt
CN(C)/C=C1\C(=O)ON=C1c1ccccc1	nt	nt	-5%
CCOC(=O)c1cc(-c2cccnc2)nn1-c1ccccc1	nt	nt	-8%
CCOC(=O)N1CCN(C(=O)COc2ccc(Cl)cc2)CC1	6%	-12	3%
CC(=O)N[C@@H](CSC(=O)[C@]1([C@@H](O)C(C)C)NC(=O)[C@H](C)[C@@H]1O)C(=O)O	-7%	nt	11%[13.5 µM]
Cn1ncc(SCc2ccccc2)c(Cl)c1=O	nt	nt	-1%
N=c1sccn1CC(=O)Nc1cccc2ccccc12	2%	-1	11%
CCn1c(C)c(P(c2ccccc2)c2ccccc2)[n+]2ccccc12	nt	nt	7%
CS(=O)(=O)Nc1ccc(C(=O)NCCSCc2ccccc2)cc1	nt	nt	11µM*
COc1ccc(Cl)cc1NC(=O)CN(C)C1CCCCC1	-15%	6	0%
COCC(=O)N/N=C/c1ccc(Sc2nc3ccccc3s2)o1	-27%	0	?
CCC(=O)Nc1ccc(C(=O)c2ccccc2)cc1	14µM*	4	?
SMILES	HPGD inh	IMPase inh	ALDH1A1 block
CCNS(=O)(=O)c1ccc(C(=O)Nc2ccccc2)cc1	-14%	-3	71%
O=C(COC(=O)c1ccc2c(=O)n3c(nc2c1)CCC3)NC1CCS(=O)(=O)C1 (stereo not given)	nt	nt	-3%
NC(=O)C1(N2CCCCC2)CCN(C(=S)NCCc2ccccc2)CC1	nt	nt	7%
Cn1ncc(N=Cc2c(O)ccc3ccccc23)c1C(=O)Nc1cccc(Cl)c1	nt	nt	-5%
CC(=O)Nc1ccc(/C=C2/Sc3ccccc3C2=O)cc1	nt	nt	4%
c1ccc(N2CCN(C3CCSC3)CC2)cc1 (stereo not given)	-14%	2	18µM*
CC(C)(C)C1CCc2sc(-c3nnc(CCl)o3)cc2C1 (stereo not given)	nt	nt	22µM*
Cc1onc(-c2ccccc2)c1CNC(=O)C1COc2ccccc2O1 (stereo not given)	nt	nt	18µM*
COc1ccc(CC(=O)Nc2ccc3c(c2)CCC3)cc1OC	-7%	9	-7%
Cc1cnc(CNc2ccnc(-c3ccccc3C)n2)cn1	nt	nt	6%
CC(C)(C)c1ccc(OCC(O)CN(CCO)CC(O)Cn2ccc3ccccc32)cc1 (stereo not given)	-8%	-3	5%
CC1Nc2ccccc2C(=O)N1NS(=O)(=O)c1ccccc1 (stereo not given)	-21%	nt	?
O=C(NC(C(=O)c1ccccc1)N1CCOCC1)c1ccccc1 (stereo not given)	4%	-17	-1%
COc1ccc(-n2nnnc2SCC(=O)N2CCCc3ccccc32)cc1OC	-15%	6	25µM*
CCOC(=O)CN1C(=O)S/C(=C/c2ccc(OC)c([N+](=O)[O-])c2)C1=O	16µM*	nt	13µM*
CCCC(=O)Nc1ccc(Nc2ccccc2)cc1	16µM*	nt	?
O=C(Nc1ccc2c(c1)OCO2)c1nn(-c2ccccc2)c(=O)c2ccccc12	-7%	2	-1%
COc1ccccc1N(CCN1C(=O)c2cccc3cccc(c23)C1=O)C(=O)c1ccncc1	nt	nt	7%
O=C(NNC(=S)Nc1ccc(Br)cc1)c1ccc(N2CCOCC2)c([N+](=O)[O-])c1	35µM*	-5	0.89µM*
O=C(Nc1ccccc1C(=O)NCc1ccco1)c1ccco1	-16%	6	?
Nc1cc(Cl)c(N)c(Cl)c1	-11%	nt	?
COc1ccc(NC(=O)CCCn2c(=O)c3sccc3n(Cc3cccc(C)c3)c2=O)cc1	-4%	-7	2µM*
CC(C)[C@@H](CC(=O)N[C@@H]1CCNC[C@H]1C(=O)N[C@H](CC(=O)N[C@@H](CCC(=O)O)CC(=O)O)Cc1ccccc1)NC(=O)C[C@H](Cc1ccccc1)NC(=O)[C@@H]1CNCC[C@H]1N	-9%	nt	1%
Cc1cc(OCC(=O)Nc2ccc(C(=O)OC3CCCCC3)cc2)cc(C)c1Cl	nt	-3	nt
CCCCNC(=O)C1CCC(CNS(=O)(=O)c2ccc(C)cc2)CC1 (stereo not given)	nt	nt	10µM*
SMILES	HPGD inh	IMPase inh	ALDH1A1 block
Cc1ccsc1-c1nc(CN(C)C(C2CC2)C2CC2)c(C)o1	nt	nt	-7%
Cn1c2ccccc2c2c(C(=O)N3CCN(c4cccc(Cl)c4)CC3)cn(C3CCCCC3)c(=O)c21	nt	7	nt
CN1C(=O)NC(c2ccc(O)cc2)C(C(=O)c2cccs2)C1(O)C(F)(F)F (stereo not given)	-5%	10	7.9µM*
COc1cccc(Nc2ccc(C(=O)O)cc2[N+](=O)[O-])c1	28µM*	10	-9%
O=C(CN1C(=O)CSC1=O)c1ccccc1	-7%	1	-1%
COCc1ccc([C@@H]2C[C@H]3CN(Cc4cccc(Cl)c4)C(=O)[C@]34CCCN24)o1	nt	nt	2%
C=CCSC1=C(C#N)C(c2ccccc2Cl)C(C(=O)c2cccs2)C(O)(C(F)(F)F)N1 (stereo not given)	-9%	nt	14µM*
CSCCC(NC(=O)/C(=C/c1ccc(F)cc1)NC(C)=O)C(=O)O (stereo not given)	nt	nt	-3%
O=C(c1ccc(S(=O)(=O)c2ccccc2)cc1)N1CCc2ccccc2C1	18µM*	nt	-15%
CC1=NCCN1CCNC(=O)Nc1ccc(F)cc1	nt	nt	19%
COc1cc(O)c(/C=N/NC(=O)c2ccncc2)c(OC)c1[N+](=O)[O-]	nt	nt	4%
O=C(Nc1nc(=S)ss1)c1ccc(Cl)cc1Cl	22µM*	3	6.3µM*
O=C(NC(=S)Nc1ccc(N2CCCCC2)c(Cl)c1)c1ccc2c(c1)OCCO2	?	7	10µM*
COc1ccccc1C(=O)C1CCCN(C(=O)Nc2ccccc2F)C1 (stereo not given)	nt	nt	10%
